# IL-1B inflam inh: inflammasome signaling inhibition, IL-1 beta readout; THP-1 LPS/ATP IL-1B secretion, AlphaLISA, 16 h; active compounds read low; activity change, % at 57.5 µM; 4.7% of 360,000 active; AID 743279; in the data active = activity change below about -50%; inconclusive = mostly about -30% to -49%
#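 THP-1 cells pretreated 1 hr with compounds (up to 57.5 uM final), then stimulated with LPS (250 ng/mL final) plus ATP (1.25 mM final); secreted IL-1B measured by AlphaLISA after 16 hr, decreased signal indicating inhibition.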
# D3 antag: blocks the human D3 dopamine receptor; D3R cells, DiscoveRx beta-arrestin luminescence, antagonist mode; active compounds read low; max response, negative = inhibition, %; 2.5% of 360,000 active; in the data active = max response below about -50%; inconclusive = no clear call, values can overlap the other calls
# Target sequence (P35462 whole entry, looked up): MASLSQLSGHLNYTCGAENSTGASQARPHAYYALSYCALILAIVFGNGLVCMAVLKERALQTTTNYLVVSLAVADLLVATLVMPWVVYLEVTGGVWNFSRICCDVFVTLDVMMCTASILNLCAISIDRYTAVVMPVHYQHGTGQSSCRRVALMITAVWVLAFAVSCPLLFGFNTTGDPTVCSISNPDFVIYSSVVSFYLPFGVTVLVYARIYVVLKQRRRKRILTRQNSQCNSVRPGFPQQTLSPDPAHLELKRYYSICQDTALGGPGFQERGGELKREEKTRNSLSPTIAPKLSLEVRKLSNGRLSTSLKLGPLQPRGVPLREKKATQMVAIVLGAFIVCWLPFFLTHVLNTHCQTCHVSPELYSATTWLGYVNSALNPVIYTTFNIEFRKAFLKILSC
#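 Cells expressing the human receptor were seeded at 1500 cells/well, incubated overnight at 37 degrees C in 5% CO2, then exposed to library compounds with dopamine controls for 90 minutes at 37 degrees C before luminescent detection.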
# TDP1 cell CPT: growth inhibition of DT40 Tdp1-/-;hTDP1 cells with camptothecin (screen for TDP1 inhibitors); 12% of 420,000 active; Potency, µM (highest dose often 46.2 µM), most hits filed as inhibitors; chicken DT40 Tdp1-/-;hTDP1 cells + 20 nM CPT, ATP luminescence, 48 h; note: nearly all actives have a fitted effect of over 55% in size
#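 Chicken DT40 Tdp1-/- cells stably complemented with human TDP1 were seeded at 400 cells/well in medium containing 20 nM camptothecin, exposed to pin-transferred compounds, and grown at 37 °C for at least 48 hr. Viability was read as ATP luminescence.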
# DRD3 agonist: activates the human D3 dopamine receptor | D3R DiscoveRx beta-arrestin cells, luminescence, 90 min | max activation, % | 0.58% of 410,000 active; in the data active = max activation above about 30%
#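 Agonist-mode cell screen: cells plated at 1500/well and incubated overnight at 37 °C, then exposed to library compounds for 90 min at 37 °C. Detection reagent was added for 30–60 min at room temperature, and luminescence was read.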
# DT40 TDP1 no CPT: qHTS for Inhibitors of human tyrosyl-DNA phosphodiesterase 1 (TDP1): qHTS in cells in absence of CPT | DT40 Tdp1-/- hTDP1 cells, no CPT, ATP luminescence, 48 h | Potency, µM (titrated, usually from 46.2 µM), usual class: inhibitors | 15% of 420,000 active | AID 686978, 2013; note: nearly all actives have a fitted effect of over 55% in size
#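 Readout: luminescence from CellTiter-Glo after 30 min in the dark at RT. Cells: DT40 Tdp1-/- with stable hTDP1, 400/well. Exposure: compounds alone, ≥48 hr, 37 °C.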
# ClpP mod: qHTS Assay for Activators of ClpP; AID 651965, 2013; purified B. subtilis ClpP, FRET peptide cleavage, 20 min; 1.9% of 340,000 active; Potency, µM (titrated, usually from 57.5 µM); active = well fitted falling curve with a large enough effect; inconclusive = small, poorly fitted or top-dose-only effect; inactive = no such curve, though single readings can be large or run the other way; note: the source files actives as falling curves though it sought activators and does not explain the sign; nearly all actives have a fitted effect of over 65% in size
# Target sequence (P80244 whole entry, looked up): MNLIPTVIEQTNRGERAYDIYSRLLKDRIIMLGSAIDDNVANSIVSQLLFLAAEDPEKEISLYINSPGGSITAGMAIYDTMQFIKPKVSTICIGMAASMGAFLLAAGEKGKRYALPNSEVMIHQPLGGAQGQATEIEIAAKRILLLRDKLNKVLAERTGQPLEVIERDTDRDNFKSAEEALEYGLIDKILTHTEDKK
#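 FRET quenching reversal measured ClpP activation: 10 microg/mL B. subtilis ClpP at pH 8 with the FRET-FV decapeptide, read at 430 nm after 320 nm excitation. The 20-min minus 0-min signal was scaled between DMSO/no-enzyme wells and ADEP (5.8 microM final).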
# Hits are given with their value; – = inactive; ? = inconclusive; · = no result shown; [ ] = remark or other dose. Sampled rows, rich in hits. Any-hit rate of the full collection: about 21%. Unless noted, calls come from the whole dose curve; as a rule, active = well fitted inhibition curve with a large enough effect; inconclusive = small, poorly fitted or top-dose-only effect; inactive = flat fitted curve, though single readings scatter.
SMILES,IL-1B inflam inh,D3 antag,TDP1 cell CPT,DRD3 agonist,DT40 TDP1 no CPT,ClpP mod
Cc1ccccc1-c1noc(-c2ccc(NCC3CCCO3)c([N+](=O)[O-])c2)n1 (stereo unspecified),·,·,3.3µM,–,2.1µM,–
O=C(Cn1c(=O)oc2ccccc21)N1CCN(c2ccccc2)CC1,–,–,–,–,–,–
CCOCCCNC(=O)CN1C(=O)/C(=C/c2ccccc2)Sc2ccccc21,?,–,?,–,?,–
COc1cc(C(=O)NC(=S)Nc2ccccc2N2CCOCC2)cc(OC)c1OC,–,–,18µM,–,12µM,–
O=c1cc(O)c(-c2ccc(Cl)cc2)c(Cl)[nH]1,–,–,–,–,–,–
CCCCSc1nc2sc3c(c2c(=O)[nH]1)CCC3,–,–,–,–,–,–
COc1ccc(CC(=O)N2N=C(C)CC2(O)C(F)(F)F)cc1OC (stereo unspecified),–,–,–,–,–,–
CCCC1NC(=O)c2cc3ccccc3cc2-n2c1nc1cc(F)ccc1c2=O (stereo unspecified),–,–,?,–,21µM,–
CCC(CC)NC(=O)Nc1cccc(C)c1C,–,–,–,–,–,–
C=CCNc1oc(-c2ccc(OC)cc2)nc1C#N,–,–,16.4µM,–,?,–
Cc1ccsc1C(=O)OCC(=O)N(C)c1c(N)n(Cc2ccccc2)c(=O)[nH]c1=O,–,–,–,–,–,–
COc1cc(/C=C(\C#N)c2nc3ccccc3c(=O)[nH]2)cc(OC)c1OC,·,·,·,–,·,–
COc1ccc(-c2csc(NC(=O)CN3C(=O)C4CC=CCC4C3=O)n2)cc1OC (stereo unspecified),–,–,?,–,8.2µM,–
CCC(C(=O)NC1CCCC1)n1c(-c2ccccn2)nc2ccccc21 (stereo unspecified),–,–,7.3µM,–,8.2µM,–
CCN(CC)c1ncnc2c1ncn2[C@H]1CN(Cc2ccc(F)cc2)C[C@@H](CO)O1,–,–,?,–,–,–
COC(=O)[C@H](Cc1ccccc1)N(Cc1ccc(C)cc1)S(C)(=O)=O,·,·,?,·,?,–
Cc1n[nH]c(C)c1N1C(=O)c2cccc3cc(Br)cc(c23)C1=O,–,–,?,–,?,–
CN(C)CCN1CCN(C2CN(C3CCCCC3)S(=O)(=O)C2)CC1 (stereo unspecified),–,?,?,–,–,–
COc1ccc(NC(=O)CN(C)C(=O)CCCc2nc3ccccc3s2)cc1,–,–,–,–,?,–
CC1Cc2cc(S(=O)(=O)NCc3ccc(F)cc3)ccc2N1C(=O)C1CCC1 (stereo unspecified),·,·,?,–,2.9µM,–
COCc1c(C(=O)Nc2nnc(C3CC3)s2)oc2ccccc12,–,–,?,–,12µM,–
CN(C(=O)c1cccc(NC(=O)c2ccccc2)c1)C1CCCCC1,–,–,?,–,–,–
COc1cc(OC)cc(C(=O)Nc2ccc3nc4c(c(Nc5ccc(OC)c(OC)c5)c3c2)CCCC4)c1,·,·,4.1µM,–,23µM,–
CC(C)Cc1ccc(C(=O)Nc2ccc(Cc3ccncc3)cc2)o1,-91,–,?,–,?,·
COc1ccc(NC(=O)CN(C)C(=O)c2ccccc2Sc2ncnc3sc(C)c(C)c23)cc1,–,–,?,–,23µM,–
SMILES,IL-1B inflam inh,D3 antag,TDP1 cell CPT,DRD3 agonist,DT40 TDP1 no CPT,ClpP mod
CCOC(=O)CNC(=O)Cn1cnc2c(cnn2-c2ccc(C)cc2)c1=O,–,–,–,–,–,–
O=C1c2cccc3c(N4CCCCC4)ccc(c23)C(=O)N1c1ccc(O)cc1,–,–,?,–,23µM,·
CN(C)c1ccc(NC(=O)CSc2nc(C3CC3)nc3ccccc23)cc1,–,–,?,–,18µM,·
CC1=C(C(=O)OCc2ccccc2)C(/C=C/c2ccccc2)NC(=S)N1 (stereo unspecified),?,?,16.4µM,–,29.1µM,–
Cc1nc(-c2ccc(NS(=O)(=O)c3ccccc3)cc2)cs1,?,–,–,–,–,–
CC1CCN(c2nn3c(=O)c(C(=O)NCCc4ccccc4)cnc3s2)CC1,·,·,9.2µM,–,?,–
Cc1cn(C)c(CC(=O)Nc2cccc(C#N)c2)c1C(=O)O,·,·,–,–,–,–
Cc1ccc(C(OCC(O)CNCc2ccc(F)cc2)c2ccccc2)cc1 (stereo unspecified),-98,–,15µM,–,16µM,–
Cc1ccccc1-c1nn2c(-c3ccccc3)nnc2s1,–,–,–,–,–,–
Cc1cc(OCC(=O)Nc2ccncc2)ccc1[N+](=O)[O-],–,–,?,–,21µM,·
COc1ccc(CC(=O)Nc2cccc3ccccc23)cc1OC,–,–,?,–,?,·
Cc1ccc(C(C[N+](=O)[O-])c2c(N)n(C)c(=O)n(C)c2=O)cc1 (stereo unspecified),?,–,3.66µM,–,5.17µM,–
Cc1cc(N2CCN(C(C(=O)NC3CCCC3)c3ccc(-c4ccccc4)cc3)CC2)c2ccccc2n1 (stereo unspecified),–,?,7.3µM,–,8.2µM,–
CN(CC(=O)Nc1ccccc1Cl)S(=O)(=O)c1ccc(C(=O)N2CCOCC2)s1,·,·,15µM,–,?,–
COc1ccc(CC(=O)Nc2nc(-c3ccc(OC)c(OC)c3)cs2)cc1OC,-86,–,?,–,21µM,·
COC(=O)c1ccccc1NC(=O)CSc1nncn1-c1ccccn1,–,–,–,–,–,·
CCOc1ccc(NC(=O)N2CCN(c3ccc(Cl)c(Cl)c3)CC2)cc1,·,·,?,–,1.3µM,–
Cc1cc(C)c(S(=O)(=O)NCCc2sc3nc(-c4ccc(F)cc4)nn3c2C)c(C)c1,·,·,?,–,20.6µM,–
COc1ccc(-c2nn(-c3ccccc3)cc2C(=O)O)cc1,–,–,–,–,–,–
COc1cccc(NC(=O)c2ccc(-c3ccccc3[N+](=O)[O-])o2)c1,–,–,?,–,?,·
Cc1nc(CC(=O)Nc2nccs2)cs1,–,–,–,–,–,–
CCCN1CCN(CCCNC(=O)Cn2ncc3c4ccccc4n(C)c3c2=O)CC1,–,–,–,–,–,–
